About 79,000 compounds went through this panel and 15% of them were active in at least one assay; those are over-represented in the sample as a whole. Values without a mark were called inactive. Rule as the data show it: active = growth inhibition above about 70%; inactive = the rest.
Test: NCI Yeast Anticancer Drug Screen. Data for the cln2 rad14 strain (AID 165);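 also: 0% = growth equal to vehicle treated cultures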
Settings: S. cerevisiae cln2 rad14 strain, at 50.0 µM, stronger effect = higher value
Method in brief: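 The screen exposed genetically defined yeast (cln2 rad14) to test compounds and scored growth inhibition relative to vehicle-treated controls.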

| Structure (SMILES) | growth inhibition |
| --- | --- |
| CN1C(=O)C(=O)n2c(cc3ccccc32)C1=O | 6.2% |
| CSSC(SC)SC | -21.1% |
| CC(C)=C(CSC#N)S(=O)(=O)c1ccc(C)cc1 | -5.1% |
| S=C(c1ccccc1Cl)N1CCOCC1 | 17.1% |
| CCN(CC)c1ccccc1-c1ccccc1 | -58.6% |
| CC(=O)Nc1ccc(/C=N/NC(N)=O)cc1 | 8.55% |
| O=C1CC2C(=O)N(Cc3ccccc3)C1C=C2S(=O)(=O)c1ccccc1 (stereo not given) | 4.25% |
| CC/C(C)=C1/CC(C)(C)N=C1C | -20.6% |
| O=C1c2cccc3cc([N+](=O)[O-])cc(c23)C(=O)N1C(Cc1ccccc1)c1ccccc1 (stereo not given) | 15.1% |
| NC(N)=Nc1nc2ccc(Cl)cc2[nH]1 | -4.3% |
| COC(=O)CCSc1ccccc1 | 6.7% |
| O=C(C(=O)c1cccc(C(=O)C(=O)c2ccccc2)c1)c1ccccc1 | 17.3% |
| CCCCS(=O)(=O)Nc1cccc(C(=O)O)c1 | -17.4% |
| CCC(CC)OC(=O)Nc1cccc2ccccc12 | -55% |
| CN(C)CCCN=C(N)N | 20.4% |
| CCC(=O)N(C)C1(C#N)CCCCC1 | 0.1% |
| CONC(CC(=O)c1ccccc1)c1ccccc1 (stereo not given) | 2.7% |
| Cn1ncc2c(N)nc(NCCO)nc21 | -19.1% |
| O=C1NC(c2cccc3ccccc23)Nc2ccccc21 (stereo not given) | -6.6% |
| O=C1C(Cl)(Cl)C(=O)C(Cl)(Cl)C(=O)C1(Cl)Cl | 0.4% |
